Bioassay records (PubChem)
TMEM16A act: TMEM16A chloride channel activators or potentiators, primary screen, cell-based, HTS; Anoctamin-1 (Mus musculus), Q8BHY3; AID 623877, 2012; 0.3% of 340,000 active; B-score at 10 µM; HEK293 TMEM16A/YFP-H148Q/I152L, iodide quench fluorescence; hits give low values;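 active = fluorescence-ratio B-score plate-corrected deviation score at least 3 library SD below zero, with starting fluorescence score within 5 deviations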;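 also: channel opened by trigger with iodide after compound preincubation; score built on the fluorescence ratio of max minus min over baseline; more negative score means more quench and so TMEM16A activation or potentiation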
ANO1 block: TMEM16A chloride channel inhibitors, primary screen, cell-based, HTS; Anoctamin-1 (Mus musculus), Q8BHY3; HEK293 TMEM16A/YFP iodide influx fluorescence, ionomycin; normalized B-score (activity score, 25-100; higher = stronger inhibition) at 10 µM; 1.2% of 310,000 active; AID 588511, 2011;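 active = ratio plate-corrected score three or more library SD toward inhibition, starting fluorescence score within five deviations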;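 also: score derived from kinetic fluorescence span divided by baseline fluorescence per well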
CHO-K1 Ca ag: counter-screen for M1 agonists: effect in parental CHO-K1 cells; AID 602248, 2012; Fluo-8 calcium fluorescence; scaled to maximal ATP response, vehicle zero; 0.48% of 360,000 active; activation, % at 3 µM; in the data active = activation above about 15%;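 also: untransfected CHO-K1 host cells lacking M1 receptor as counterscreen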
CHO-K1 Ca antag: counter-screen for M1 antagonists: effect in parental CHO-K1 cells; inhibition, % at 3 µM; AID 602250; ATP-induced calcium, Fluo-8 fluorescence; 0.6% of 360,000 active;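 active = inhibition above a per-plate cutoff, the plate's mean sample inhibition plus 3 SD, cut at about 24% in these data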;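 also: 0% = DMSO plus EC80 ATP and 100% = DMSO alone without ATP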
NTR1 ag: agonists of human NTR1, primary screen, imaging, U2OS cells, beta-arrestin-GFP, high content; 0.17% of 330,000 active; Neurotensin receptor type 1 (Homo sapiens), P30989; AID 493036, 2011; NTR1-U2OS beta-arrestin-GFP spot imaging, agonist mode; activation, % at 20 µM;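 active = activation at or above 40% of the spot to cytoplasm intensity ratio, with at least 20 cells analyzed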;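 also: 0% = DMSO without peptide and 100% = 100 nM NTR1 peptide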
Target sequence (P30989 whole entry, looked up): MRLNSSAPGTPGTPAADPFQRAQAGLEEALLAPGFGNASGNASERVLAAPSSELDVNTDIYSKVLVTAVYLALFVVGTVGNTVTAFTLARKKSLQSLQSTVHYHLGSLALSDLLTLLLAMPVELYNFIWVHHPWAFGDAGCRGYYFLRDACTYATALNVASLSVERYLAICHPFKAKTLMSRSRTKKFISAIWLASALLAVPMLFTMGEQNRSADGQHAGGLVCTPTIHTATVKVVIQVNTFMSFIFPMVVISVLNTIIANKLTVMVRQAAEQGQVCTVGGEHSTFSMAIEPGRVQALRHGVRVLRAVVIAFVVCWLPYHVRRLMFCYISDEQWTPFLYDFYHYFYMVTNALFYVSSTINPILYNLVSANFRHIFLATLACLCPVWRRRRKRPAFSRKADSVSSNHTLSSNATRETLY
M1 PAM parental: nonselective calcium activators in parental CHO-K1 cells, primary screen, counter-screen for M1 PAM project, cell-based, Fluo-8 calcium fluorescence, full deck, 1536-well; ATP EC20; 0% at ATP EC20, 100% at ATP max; activation, % at 3 µM; 0.02% of 360,000 active; AID 602247, 2012;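 active = activation above the run cutoff, the mean activation of all test compounds plus 3 SD, cut at about 40% in these data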;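 also: peak over basal fluorescence ratio in a 140 s read after ATP addition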
* hit, by the source's call; i = inactive; · = no result shown. Only some compounds are listed: those with a hit (about 2.2% of all), similar ones and a draw of the others.

SMILES	TMEM16A act	ANO1 block	CHO-K1 Ca ag	CHO-K1 Ca antag	NTR1 ag	M1 PAM parental
CCn1cc(C(=O)NC2CCCc3c2cnn3-c2cccc(C)c2C)cn1 (stereo unspecified)	i	i	14	25*	0	-2
CCOC(=O)c1cc([N+](=O)[O-])sc1NC(=O)c1ccc(S(=O)(=O)N2CC3(C)CC2CC(C)(C)C3)cc1 (stereo unspecified)	-26*	i	1	-7	5	20
O=C(/C=C/c1ccccc1)Nc1cccc(C(=O)NC2CC2)c1	·	·	2	-22	·	27
CCN(Cc1ccccc1)C(=O)CN1C(=O)NC2(CC(C)CC(C)(C)C2)C1=O (stereo unspecified)	i	i	2	-10	1	-3
CCCNC(=O)Cn1c(=O)oc2cc(S(=O)(=O)N3CC(C)CC(C)C3)ccc21 (stereo unspecified)	-41*	i	0	1	-1	-17
CCOc1ccc(N2CC(C(=O)Nc3ccc(S(=O)(=O)N4CCCC4)cc3)CC2=O)cc1 (stereo unspecified)	i	i	0	-10	-1	11
COc1ccc2cc(C[C@@H]3CC[C@@H](CO)O3)ccc2c1	i	·	1	-12	0	9
COCCN(Cc1ccccc1)C(=O)c1ccc(C(=O)c2ccccc2)cc1	i	·	1	4	2	-9
Cc1cccc(N(C)S(=O)(=O)c2ccc(-c3cnc(C4CC4)o3)cc2)c1	i	i	2	-10	6	8
COC(=O)[C@]12CCCCC=C1N(Cc1ccco1)C(=O)[C@H](CC(=O)NCc1cccc3ccccc13)C2	·	·	2	-6	·	0
Cc1ccc(Cl)cc1N1CCN(C2CCCCC2NS(=O)(=O)c2ccccc2)CC1 (stereo unspecified)	-9.7*	i	0	-8	1	11
CC(=O)c1c(C)[nH]c(C(=O)CN2CCN(S(=O)(=O)c3ccccc3[N+](=O)[O-])CC2)c1C	i	·	19*	-15	0	9
COc1ccc(/C=C/C(=O)NNc2c(F)c(F)cc(F)c2F)cc1OC	i	i	0	25*	-1	-7
COc1ccc(C(=O)c2ccccc2O)c(O)c1	i	i	0	24*	-1	-4
Clc1ccc(-c2noc(CSc3nnc(-c4ccncc4)n3-c3ccccc3)n2)cc1	i	100*	13	-3	11	-13
COc1ncccc1-c1cc2nc(NCCNC(C)=O)n(C)c(=O)c2s1	·	·	0	-12	·	19
O=C(Nc1cccc(S(=O)(=O)N2CCCCC2)c1)c1ccc(N2CCCC2=O)cc1	i	·	0	-13	5	19
CC(=O)c1c(C)[nH]c(C(=O)OCC(=O)N2CCN(c3ccccc3)CC2)c1C	·	·	0	0	·	-6
CC(C)CN(CC(C)C)C(=O)Nc1cccc([N+](=O)[O-])c1	i	i	15*	-11	-1	0
C[n+]1cccc(NC(=O)c2ccccc2)c1	·	·	1	-10	·	13
Cc1c(C(=O)NCc2cccnc2)sc2nc(-c3ccc(F)cc3)cn12	-22*	i	5	5	-3	6
Cc1ccc(S(=O)(=O)N2CCC(NC(=O)c3cccc(C)c3)CC2)cc1	-7.1*	i	0	-7	0	23
COc1ccc2c(CN3CCN(c4ccccc4F)CC3)cc(=O)oc2c1	·	·	1	10	·	6
COc1ccc(C(=O)Nc2cccc(-c3ccc4nncn4n3)c2)cc1OC	-6.9*	i	1	-7	1	20
O=C(NC(=S)NNC(=O)[C@H]1C[C@@H]1c1ccccc1)c1cccc(F)c1	i	100*	1	-4	2	15
SMILES	TMEM16A act	ANO1 block	CHO-K1 Ca ag	CHO-K1 Ca antag	NTR1 ag	M1 PAM parental
Cc1c(C(=O)OCC(=O)c2c(N)n(CC(C)C)c(=O)n(C)c2=O)oc2ccccc12	i	i	4	-2	2	21
CC(=O)c1c(C)[nH]c(C(=O)Nc2cccc(C(F)(F)F)c2)c1C	i	i	18*	4	0	-11
O=C(O)CCCN1C(=O)NC2NC(=O)NC21 (stereo unspecified)	i	i	0	34*	0	-7
COc1cccc(NC(=O)CN(C)C(=O)c2cc(-c3ccco3)nc3ccccc23)c1	i	i	5	8	2	-24
CC1(C(=O)NS(=O)(=O)c2cccc(OC(F)F)c2)CCN1C(=O)C/C=C/c1ccccc1 (stereo unspecified)	·	·	2	-6	·	15
COc1ccc(C(C(=O)NC2CCCC2)N(C(=O)c2ccoc2C)c2ccccc2)cc1 (stereo unspecified)	i	i	2	-7	2	1
CCC1=NN(C(=O)c2ccccc2Br)C(O)(c2ccc(Br)cc2)C1 (stereo unspecified)	i	i	0	-1	-1	8
Cc1cc(C)n2[nH]c(=O)cc2n1	·	·	0	0	·	1
Cc1ccc2sc(C)cc(=O)c2c1	i	·	0	-17	·	6
Cc1[nH]c2ccccc2c1C(=O)CN1C(=O)NC2(CC(C)CC(C)(C)C2)C1=O (stereo unspecified)	i	i	35*	8	3	11
COc1ccc(-n2c(NC(=O)c3ccco3)c(C#N)c3nc4ccccc4nc32)cc1	i	i	0	-7	2	9
CCC1CCCCN1C(=O)CCCOc1ccccc1 (stereo unspecified)	i	i	0	5	1	-4
COc1ccc(CN([C@H](CO)CC(C)C)S(=O)(=O)N(Cc2ccccc2)[C@H](CO)CC(C)C)cc1	i	·	0	-13	7	19
COC(=O)[C@]1(C)N[C@H](c2ccc(-c3cccc(Cl)c3)cc2)[C@@H]2C(=O)N(C)C(=O)[C@@H]21	i	·	1	-10	1	-1
C[C@@H]1CN([C@H](C)CO)C(=O)c2cc(Br)cnc2O[C@@H]1CN(C)C(=O)c1ccccc1	·	·	2	3	·	14
Cc1ccc(S(=O)(=O)N2CCC(C(=O)NC3CC3)CC2)cc1	i	i	1	-10	-1	-8
CC(C)(C)Nc1nc2nonc2nc1NC(C)(C)C	i	i	16*	-1	3	12
COc1ccc(OCCCC(=O)OCC(=O)N2CCN(S(=O)(=O)c3ccc(C)cc3C)CC2)cc1	i	·	10	2	·	5
